Laboratory results as given in PubChem BioAssay (Tox21).
Records with an inconclusive call do not appear. Active and inactive are the calls of the source. Calls follow the shape of the dose curve; as a rule, active = well fitted cell-killing curve with a large enough effect in the repeat runs; inconclusive = weak or mixed curves, or effect the other way; inactive = flat fitted curve, though single readings scatter.
% is scaled to controls: 0 for no effect and ±100 for the full control effect; potency is read from the fitted curve at half-maximal effect.

Assay: qHTS assay to identify small molecule agonists of the sonic hedgehog signaling (Shh) pathway - cell viability counter screen (AID 1259366); also: nearly all actives have a fitted effect of over 50% in size
Settings: NIH/3T3 Gli1-Luc viability, CellTiter-Fluor, 24 h; series mostly up to 92.4 µM; viability change, negative = cytotoxic: at the top concentration
Excerpt: National Center for Advancing Translational Sciences [NCATS]
NIH Chemical Genomics Center [NCGC]
U.S. Environmental Protection Agency [EPA]
National Institutes of Environmental Health Sciences [NIEHS]
National Toxicology Program [NTP]
U.S. Food and Drug Administration [FDA]
The sonic hedgehog (Shh) pathway is essential for normal embryonic development. Dysregulation of the Shh pathway can cause severe developmental defects in organs. Therefore chemicals that interfere with the pathway are potential developmental toxicants. A cell line designated 3T3Gli1-Luc (DMB/OARSA/CFSAN/FDA, Laurel, MD), a NIH/3T3 derived clone containing stably integrated Gli1-Luc reporter is used to detect chemical interference of the Shh pathway, by changes in the expression of the firefly Luc gene under the control of the Gli1 transcriptional response element. This cell line was used to screen Tox21 libraries for identifying and prioritizing the potential developmental toxicants that interfere Shh pathway. The cytotoxicity of the compounds was tested in parallel by measuring the cell viability using CellTiter-Fluor assay system (Promega, Madison, WI) in the same wells.
Tox21 Assay Protocol Summary:
3T3 Gli1-Luc cells were dispensed at 2,000 per well in 5uL of culture medium into white solid bottom 1536-well plates (Greiner Bio-One, Monroe, NC) using a Multidrop Combi (Thermo Scientific, Waltham, MA) dispenser. The assay plates were incubated at 37 C and 5% CO2 for 4hr, and then 23nL of compounds dissolved in DMSO and positive control were transferred using a Pintool station (Wako, San Diego, CA). The assay plates were incubated at 37C and 5% CO2 for 24hr. For viability read, after 23hr of compound treatment, 1uL of CellTiter-Fluor reagent (Promega Corporation, Madison, WI) was added to each well of the assay plates using Flying Reagent Dispenser (FRD, Aurora Discovery, San Diego, CA) and incubated the assay plates at 37C for 1hr. The fluorescence signal was quantified using a ViewLux plate reader (Perkin Elmer, Shelton, CT).
In the case of `C=C(C)C(=O)NCCC[N+](C)(C)C`, the “viability change, negative = cytotoxic” value is reported as 1.06% (inactive). In the case of `C=C(C)[C@@H]1CCC2=CC(=O)C[C@@H](C)[C@]2(C)C1`, the “viability change, negative = cytotoxic” value is reported as -6.18% (inactive). In the case of `O=C1OC(=O)c2cc([N+](=O)[O-])ccc21`, the “viability change, negative = cytotoxic” value is reported as 2.03% (inactive). For `Cc1ccc(Nc2ccc(O)c3c2C(=O)c2ccccc2C3=O)cc1`, the “viability change, negative = cytotoxic” value was -0.433% (inactive). In the case of `CCn1c(=O)c2c(nc(/C=C/c3ccc(OC)c(OC)c3)n2C)n(CC)c1=O`, the “viability change, negative = cytotoxic” value is reported as -5.89% [at 42.5 µM] (inactive). With `N#CCN(CC#N)CCN(CC#N)CC#N` the “viability change, negative = cytotoxic” value was 1.51% (inactive). For `O=C(O)/C=C/c1ccc(Cn2ccnc2)cc1`, the “viability change, negative = cytotoxic” value was -0.546% [at 42.5 µM] (inactive). For `Cc1c(F)cc2c(=O)c(C(=O)O)cn3c2c1CCC3C` (stereo not given), the “viability change, negative = cytotoxic” value was 0.457% [at 42.5 µM] (inactive). With `NC(CS)C(=O)O` (stereo not given) the “viability change, negative = cytotoxic” value was 0.0953% [at 42.5 µM] (inactive). For `O=C(O)c1ccc[n+]([O-])c1`, the “viability change, negative = cytotoxic” value was 4.43% [at 42.5 µM] (inactive). For `NCCN1CCNC1=O`, the “viability change, negative = cytotoxic” value was -4.27% (inactive). In the case of `CCCCCN(CCCCC)C(=O)C(CCC(=O)O)NC(=O)c1ccc(Cl)c(Cl)c1` (stereo not given), the “viability change, negative = cytotoxic” value is reported as -2.03% [at 42.5 µM] (inactive). For `CN1[C@@H]2CC[C@H]1CC(NC(=O)n1c(=O)[nH]c3ccccc31)C2` (stereo not given in full), the “viability change, negative = cytotoxic” value was -10.7% [at 42.5 µM] (inactive). In the case of `COCc1ccc(COC)cc1`, the “viability change, negative = cytotoxic” value is reported as 1.28% (inactive). For `CC1=CCC2C(C1)C2(C)C` (stereo not given), the “viability change, negative = cytotoxic” value was -6.08% (inactive). In the case of `CCCCOCC(C)OCC(C)O` (stereo not given), the “viability change, negative = cytotoxic” value is reported as 3.83% (inactive). With `CC/C=C\C#N` the “viability change, negative = cytotoxic” value was -0.591% (inactive). With `CCN(CC)S(=O)(=O)c1ccc(C(=O)O)cc1` the “viability change, negative = cytotoxic” value was -4.17% [at 42.5 µM] (inactive). In the case of `O=C1CC2(CCCC2)CC(=O)N1`, the “viability change, negative = cytotoxic” value is reported as -1.14% [at 42.5 µM] (inactive). With `CC12CCC(CC1=O)C2(C)C` (stereo not given) the “viability change, negative = cytotoxic” value was 2.24% (inactive). For `Nc1ccc2cc(S(=O)(=O)O)ccc2c1`, the “viability change, negative = cytotoxic” value was 15.5% (inactive). For `C=CC(=O)N1CCOCC1`, the “viability change, negative = cytotoxic” value was -7.15% (inactive). In the case of `Nc1nc2c(ncn2CCC(CO)CO)c(=O)[nH]1`, the “viability change, negative = cytotoxic” value is reported as 5.35% [at 42.5 µM] (inactive). In the case of `CCCC(=O)O[C@]1(C(=O)CCl)[C@@H](C)C[C@H]2[C@@H]3CCC4=CC(=O)C=C[C@]4(C)[C@@]3(F)C(=O)C[C@@]21C`, the “viability change, negative = cytotoxic” value is reported as 7.02% [at 42.5 µM] (inactive). In the case of `Cn1ccc2cc3c(cc21)CCN3C(=O)Nc1cccnc1`, the viability change, negative = cytotoxic is reported as 4.12% [at 19 µM] (inactive). For `CC(C)(O)Cc1ccccc1`, the “viability change, negative = cytotoxic” value was -3.83% (inactive). For `CN(C)C(=O)Nc1ccccc1`, the “viability change, negative = cytotoxic” value was 1.47% (inactive). With `NS(=O)(=O)c1cc(C2(O)NC(=O)c3ccccc32)ccc1Cl` (stereo not given) the “viability change, negative = cytotoxic” value was -0.53% [at 42.5 µM] (inactive). For `Oc1cc(O)c2c(c1)O[C@H](c1ccc(O)c(O)c1)[C@H](O)C2`, the “viability change, negative = cytotoxic” value was -6.74% [at 42.5 µM] (inactive). With `CC(=O)O[C@H](CC(=O)[O-])C[N+](C)(C)C` the “viability change, negative = cytotoxic” value was 0.608% (inactive). In the case of `COC(=O)c1ccc(C(=O)OC)c(C(=O)OC)c1`, the “viability change, negative = cytotoxic” value is reported as 9.19% (inactive). In the case of `COCCOC(=O)CC#N`, the “viability change, negative = cytotoxic” value is reported as 9.13% (inactive). In the case of `CCN1CCCC1CNC(=O)c1cc(S(N)(=O)=O)ccc1OC` (stereo not given), the “viability change, negative = cytotoxic” value is reported as -7.98% (inactive). With `CC1=CC(C)C(C=O)C(C)C1` (stereo not given) the “viability change, negative = cytotoxic” value was -2.8% (inactive). In the case of `COC(=O)C1=C(C)NC(C)=C(C(=O)OCC(C)=O)C1c1ccccc1[N+](=O)[O-]` (stereo not given), the Potency is reported as 26.6 µM (active). With `CCO[Si](C)(OCC)OCC` the “viability change, negative = cytotoxic” value was 6.89% (inactive). For `CCC(C)(C)C1CCC(OC)CC1` (stereo not given), the “viability change, negative = cytotoxic” value was 1.8% (inactive). In the case of `CC(C)CCCC(C)CCCC(C)CCCCC(C)CCCC(C)CCCC(C)C` (stereo not given), the “viability change, negative = cytotoxic” value is reported as 1.7% [at 42.5 µM] (inactive). In the case of `CCOC(=O)Nc1ccc2c(c1)N(C(=O)CCN1CCOCC1)c1ccccc1S2`, the “viability change, negative = cytotoxic” value is reported as -13.1% [at 42.5 µM] (inactive). For `COC(C(=O)O)c1ccccc1` (stereo not given), the “viability change, negative = cytotoxic” value was -1.56% (inactive).
